Assay results taken from the supplement of paper PMC9694430.

Key:
Test in all cases: thermal shift delta Tm vs DMSO control; higher = stronger stabilization (binding)
Conditions in all cases: 12.5 µM; protein concentration 2 µM
LOC_OS02G45750-cb003 = tested on: LOC_OS02G45750-cb003
Procedure, shortened: (§1)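 Rice kinase domain constructs were expressed in E. coli, purified, and tested by differential scanning fluorimetry with compound added in DMSO. Each well of a 96-well plate held 19.5 μl of 2 μM kinase in 100 mM potassium phosphate pH 7.5, 150 mM NaCl, 10% glycerol and 5 × SYPRO Orange, and fluorescence was read from 25°C to 95°C at 0.05°C/s. The melting temperature shift is the mean of triplicates, taken against protein with DMSO alone after Boltzmann fitting.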

LOC_OS02G54510-cb004 = tested on: LOC_OS02G54510-cb004
Procedure, shortened: as §1

LOC_OS03G04050-cb001 = tested on: LOC_OS03G04050-cb001
Procedure, shortened: as §1

LOC_OS03G12390-cb001 = tested on: LOC_OS03G12390-cb001
Procedure, shortened: as §1

LOC_OS03G27990-cb004 = tested on: LOC_OS03G27990-cb004
Procedure, shortened: as §1

LOC_OS03G50450-cb001 = tested on: LOC_OS03G50450-cb001
Procedure, shortened: as §1

LOC_OS03G50810-cb003 = tested on: LOC_OS03G50810-cb003
Procedure, shortened: as §1

LOC_OS04G35114-cb001 = tested on: LOC_OS04G35114-cb001
Procedure, shortened: as §1

LOC_OS04G38480-cb003 = tested on: T1, LOC_OS04G38480-cb003
T1 sequence (whole entry): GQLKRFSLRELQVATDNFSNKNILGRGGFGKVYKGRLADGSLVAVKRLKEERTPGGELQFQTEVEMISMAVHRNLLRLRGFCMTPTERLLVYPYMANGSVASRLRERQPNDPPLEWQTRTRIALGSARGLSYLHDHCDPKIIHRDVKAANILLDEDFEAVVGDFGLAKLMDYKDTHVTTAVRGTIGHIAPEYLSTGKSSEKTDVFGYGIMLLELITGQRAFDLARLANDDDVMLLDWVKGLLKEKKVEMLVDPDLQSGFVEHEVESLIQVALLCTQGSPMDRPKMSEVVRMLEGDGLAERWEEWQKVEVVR
Procedure, shortened: as §1

LOC_OS04G41100-cb001 = tested on: T2, LOC_OS04G41100-cb001
T2 sequence (whole entry): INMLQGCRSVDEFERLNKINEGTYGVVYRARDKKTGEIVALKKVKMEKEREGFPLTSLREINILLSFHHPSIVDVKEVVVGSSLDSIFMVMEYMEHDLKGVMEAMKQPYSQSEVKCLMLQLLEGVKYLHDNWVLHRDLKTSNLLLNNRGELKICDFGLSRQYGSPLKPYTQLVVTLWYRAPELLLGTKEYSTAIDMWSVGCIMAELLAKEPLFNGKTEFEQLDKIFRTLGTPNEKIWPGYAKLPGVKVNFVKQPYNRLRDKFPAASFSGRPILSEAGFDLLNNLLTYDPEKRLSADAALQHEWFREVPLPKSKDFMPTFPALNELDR
Procedure, shortened: as §1

LOC_OS04G57630-cb004 = tested on: LOC_OS04G57630-cb004
Procedure, shortened: as §1

LOC_OS05G07850-cb002 = tested on: LOC_OS05G07850-cb002
Procedure, shortened: as §1

LOC_OS05G16824-cb004 = tested on: LOC_OS05G16824-cb004
Procedure, shortened: as §1

LOC_OS05G28520-cb001 = tested on: LOC_OS05G28520-cb001
Procedure, shortened: as §1

LOC_OS05G30820-cb001 = tested on: LOC_OS05G30820-cb001
Procedure, shortened: as §1

LOC_OS05G43570-cb004 = tested on: LOC_OS05G43570-cb004
Procedure, shortened: as §1

LOC_OS06G16330-cb003 = tested on: LOC_OS06G16330-cb003
Procedure, shortened: as §1

LOC_OS06G22820-cb001 = tested on: T3, LOC_OS06G22820-cb001
T3 sequence (whole entry): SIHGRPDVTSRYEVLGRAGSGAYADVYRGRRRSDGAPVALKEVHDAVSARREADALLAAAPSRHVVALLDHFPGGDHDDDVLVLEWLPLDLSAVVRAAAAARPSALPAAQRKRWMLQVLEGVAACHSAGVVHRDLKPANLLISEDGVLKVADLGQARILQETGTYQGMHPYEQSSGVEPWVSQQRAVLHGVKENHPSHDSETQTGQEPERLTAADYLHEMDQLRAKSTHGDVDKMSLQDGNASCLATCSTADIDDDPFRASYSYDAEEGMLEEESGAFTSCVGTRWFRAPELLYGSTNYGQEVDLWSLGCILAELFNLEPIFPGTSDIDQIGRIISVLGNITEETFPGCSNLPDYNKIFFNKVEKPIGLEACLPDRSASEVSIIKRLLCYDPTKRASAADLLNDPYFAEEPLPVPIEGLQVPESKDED
Procedure, shortened: as §1

LOC_OS07G06570-cb004 = tested on: LOC_OS07G06570-cb004
Procedure, shortened: as §1

LOC_OS07G07230-cb001 = tested on: LOC_OS07G07230-cb001
Procedure, shortened: as §1

Sequence of LOC_OS06G16330-cb003 (as listed by the source): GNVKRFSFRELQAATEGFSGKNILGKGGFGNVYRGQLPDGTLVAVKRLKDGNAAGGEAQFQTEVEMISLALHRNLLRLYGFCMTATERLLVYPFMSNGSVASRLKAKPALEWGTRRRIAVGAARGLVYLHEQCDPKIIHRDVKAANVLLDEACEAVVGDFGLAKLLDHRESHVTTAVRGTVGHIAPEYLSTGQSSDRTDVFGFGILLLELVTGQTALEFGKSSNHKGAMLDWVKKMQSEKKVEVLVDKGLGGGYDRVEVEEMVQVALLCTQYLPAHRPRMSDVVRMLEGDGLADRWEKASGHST

| SMILES | thermal shift delta Tm (LOC_OS02G45750-cb003) | thermal shift delta Tm (LOC_OS02G54510-cb004) | thermal shift delta Tm (LOC_OS03G04050-cb001) | thermal shift delta Tm (LOC_OS03G12390-cb001) | thermal shift delta Tm (LOC_OS03G27990-cb004) | thermal shift delta Tm (LOC_OS03G50450-cb001) | thermal shift delta Tm (LOC_OS03G50810-cb003) | thermal shift delta Tm (LOC_OS04G35114-cb001) | thermal shift delta Tm (LOC_OS04G38480-cb003) | thermal shift delta Tm (LOC_OS04G41100-cb001) | thermal shift delta Tm (LOC_OS04G57630-cb004) | thermal shift delta Tm (LOC_OS05G07850-cb002) | thermal shift delta Tm (LOC_OS05G16824-cb004) | thermal shift delta Tm (LOC_OS05G28520-cb001) | thermal shift delta Tm (LOC_OS05G30820-cb001) | thermal shift delta Tm (LOC_OS05G43570-cb004) | thermal shift delta Tm (LOC_OS06G16330-cb003) | thermal shift delta Tm (LOC_OS06G22820-cb001) | thermal shift delta Tm (LOC_OS07G06570-cb004) | thermal shift delta Tm (LOC_OS07G07230-cb001) |
| --- | --- | --- | --- | --- | --- | --- | --- | --- | --- | --- | --- | --- | --- | --- | --- | --- | --- | --- | --- | --- |
| CCS(=O)(=O)c1cccc(-c2cc(C(=O)NC3CCN(C)CC3)c(C)c3[nH]c4ncc(C)cc4c23)c1 | 5.63 °C | 2.03 °C | -0.02 °C | 6.67 °C | 3.82 °C | 3.53 °C | 5.67 °C | 6.23 °C | 3.14 °C | 0.65 °C | 2.61 °C | 13.6 °C | 10.6 °C | 2.38 °C | 3.26 °C | 0.4 °C | 8.47 °C | -0.41 °C | 0.61 °C | 0.94 °C |
| C=CC(=O)Nc1ccc(CN2C(=O)N(c3cc(OC)cc(OC)c3)Cc3cnc(Nc4ccc(N5CCN(C)CC5)cc4)nc32)cc1 | 1.47 °C | 1.08 °C | 0.74 °C | 0.1 °C | 0.49 °C | 0.33 °C | 0.75 °C | 1.29 °C | 2.8 °C | 0.83 °C | 7.31 °C | 0.75 °C | 1.16 °C | 1.83 °C | 0.78 °C | 0.66 °C | 2.37 °C | 0.84 °C | 2.63 °C | 1.29 °C |
| COc1cc2nccc(Oc3ccc(NC(=O)C4(C(=O)Nc5ccc(F)cc5)CC4)cc3)c2cc1OC [Cabozantinib malate (XL184)] | 0.86 °C | 0.27 °C | 0.7 °C | 0.1 °C | 0.34 °C | 0.45 °C | 0.59 °C | 0.52 °C | 1.59 °C | 0.69 °C | 0.66 °C | 10.2 °C | -1.18 °C | 1.86 °C | 0.41 °C | 0.69 °C | 1.53 °C | 0.93 °C | 1.5 °C | -0.02 °C |
| CCn1c(N)c(C(=O)NC)c(=O)c2ccc(C#CC(C)(O)COC)nc21 (stereo not given) | 1.5 °C | -0.18 °C | 0.43 °C | 1.63 °C | 0.43 °C | 0.79 °C | 0.85 °C | 1.56 °C | 0.68 °C | 0.29 °C | 0.45 °C | 5.21 °C | 3.79 °C | 0.37 °C | 0.73 °C | 0.13 °C | 0.51 °C | 0.3 °C | 1.2 °C | -0.09 °C |
| COC(=O)c1ccc2c(c1)NC(=O)/C2=C(\Nc1ccc(N(C)C(=O)CN2CCN(C)CC2)cc1)c1ccccc1 [Nintedanib (BIBF 1120)] | 2.59 °C | 0.74 °C | 0.2 °C | 2.83 °C | 1.25 °C | 0.03 °C | 2.2 °C | 6.69 °C | 0.23 °C | 0.7 °C | 1.08 °C | 1.57 °C | 9.2 °C | 0.54 °C | 0.35 °C | 0.43 °C | 0.71 °C | 0.4 °C | 0.96 °C | 0.42 °C |
| COc1cc(N2CCN(C)CC2)ccc1Nc1ncc2c(n1)N(C)c1ccccc1C(=O)N2 | 0.85 °C | 0.32 °C | 0.17 °C | 0.62 °C | 0.11 °C | -0.01 °C | 0.23 °C | 0.35 °C | 1.14 °C | 0.17 °C | 0.23 °C | 3.08 °C | -1.75 °C | 0.12 °C | 0.51 °C | 0.36 °C | 1.14 °C | 0.34 °C | 0.21 °C | 0.21 °C |
| Cc1cc2c(F)c(Oc3ncnn4cc(OC[C@@H](C)O)c(C)c34)ccc2[nH]1 | 1.84 °C | -0.24 °C | 0.46 °C | -0.04 °C | 1.01 °C | 0.21 °C | 0.22 °C | 5.26 °C | 1.05 °C | 0.62 °C | 0.32 °C | 2.97 °C | -0.74 °C | 0.85 °C | 0.47 °C | -0.02 °C | 0.19 °C | 0.53 °C | 0.51 °C | 0.51 °C |
| CNC(=O)c1ccccc1Sc1ccc2c(/C=C/c3ccccn3)n[nH]c2c1 [Axitinib] | 4.92 °C | 0.12 °C | 0.3 °C | 0.31 °C | 0.01 °C | 0.21 °C | 0.35 °C | 2.98 °C | 0.63 °C | 0.65 °C | 0.24 °C | 5.45 °C | 0.17 °C | -0.35 °C | 0.45 °C | 0.48 °C | 2.75 °C | 0.73 °C | 1.05 °C | 0.76 °C |
| O=C1NCCc2[nH]c(-c3ccncc3)cc21 | 0.39 °C | 0.14 °C | 0.37 °C | 3.14 °C | 0.51 °C | 0.87 °C | 0.45 °C | 0.84 °C | 0.45 °C | 1.14 °C | 0.34 °C | 4.2 °C | -2.22 °C | 0.25 °C | 0.53 °C | 0.46 °C | 1.3 °C | 0.55 °C | 0.4 °C | 0.42 °C |
| CC[C@@](C)(Nc1ccnc(-c2c[nH]c3ncccc23)n1)C(=O)NCC(F)(F)F [Decernotinib (VX-509)] | 1.82 °C | 0.32 °C | 0.47 °C | 0.52 °C | 0.33 °C | 0.54 °C | 1.35 °C | 1.32 °C | 3.52 °C | 0.25 °C | 0.07 °C | 9.28 °C | 2.45 °C | 0.87 °C | 0.49 °C | 0.57 °C | 8.57 °C | 0.47 °C | 0.54 °C | 0.24 °C |
| COc1ccc(Cl)c(Nc2nc3ccccc3nc2NS(=O)(=O)c2cccc(NC(=O)C(C)(C)N)c2)c1 [Pilaralisib (XL147)] | 1.06 °C | -0.18 °C | 0.85 °C | 2.37 °C | 1.12 °C | 1.09 °C | 1.54 °C | 2.89 °C | 2.92 °C | 1.52 °C | 2.01 °C | 2.9 °C | 2.11 °C | 0.49 °C | 0.75 °C | 1.75 °C | 1.96 °C | 2.03 °C | 0.12 °C | 0.54 °C |
